An excerpt weighted towards active compounds, which were near 11% of everything screened.
Tau fibril FP: blocks human tau fibril formation measured by polarization; hit rate 0.39% among 280,000; Potency, µM (titrated, usually from 57.7 µM), for the others: top-dose activity, negative = inhibition, hits mostly inhibitors; P10636; K18 P301L tau heparin fibrillization, Alexa594 FP, 6 h; AID 1468; further: potency means the concentration at half of the fitted maximal effect; nearly all actives have a fitted effect of over 55% in size
Target sequence (P10636 561-689 P618L limits assumed): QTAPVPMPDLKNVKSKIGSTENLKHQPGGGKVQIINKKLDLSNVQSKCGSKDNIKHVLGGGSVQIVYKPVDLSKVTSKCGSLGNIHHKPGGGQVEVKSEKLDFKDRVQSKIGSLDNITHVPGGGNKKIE
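FP of Alexa 594-tau after heparin (20 uM) induction. Substrate: human K18 P301L, 15 uM unlabeled, 0.24 uM labeled. Buffer 100 mM sodium acetate pH 7. 6 hr, 37 C.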
Sfp PPTase inh: Sfp phosphopantetheinyl transferase inhibition | Q9F4F7 | Biochemical Sfp PPTase activity, qHTS | Potency, µM, for the others: largest response in the series, negative = inhibition, hits mostly inhibitors | hit rate 3.5% among 310,000 | AID 1490;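 further: the enzyme is Sfp with the accession as filed and its product quenches rhodamine fluorescence; potency means the concentration at half of the fitted maximal effect; 0% = enzyme reaction without inhibitor and -100% = no enzyme wells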
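Fluorescence-quenching assay: 15 nM Sfp-PPTase preincubated 15 min at room temperature with compound, then 5 uM rhodamine-CoA and 12.5 uM BHQ-2-labelled YbbR peptide added. Fluorescence (ex 525/em 598 nm) read at start and after 30 min; difference gives rate.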
Tau fluor counter: counter-screen for tau fibril formation inhibitors. tau K18 P301L Alexa594 fluorescence, heparin fibrillization. Potency, µM (highest dose often 57.7 µM), for the others: at the highest dose activity change, negative = decrease. hit rate 0.93% among 280,000. AID 1463; further: potency means the concentration at half of the fitted maximal effect; nearly all actives have a fitted effect of over 55% in size
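Human K18 P301L tau (15 uM unlabeled plus 0.24 uM Alexa 594-labeled, final) in 100 mM sodium acetate pH 7 was mixed with compound and 20 uM heparin and incubated 6 hr at 37 C.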
FBPA coupling cs: inhibits coupling enzyme system, counter-screen for aldolase hits; coupling enzyme system counterscreen, AmpLite Red fluorescence; activity change, negative = inhibition, % at 58.2 µM, hits read low; hit rate 0.67% among 290,000; in the data active means activity change below about -30%
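First, compound is pin-transferred into glyceraldehyde-3-phosphate coupling-enzyme reagent at 57.5 uM final and held 10 min at RT. Next, substrate, coupling system and AmpLite Red are added. After 20 min RT, fluorescence (525/598 nm) is read.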
Tau ThT inhib: tau fibrillization inhibition (ThT binding). hit rate 2.1% among 270,000. P10636. recombinant tau K18 P301L (four-repeat tau fragment), heparin-induced fibrillization, ThT fluorescence. Potency, µM (titrated, usually from 57.4 µM), for inactives: at the highest dose activity, negative = inhibition, actives largely listed as inhibitors; further: potency means the concentration at half of the fitted maximal effect; nearly all actives have a fitted effect of over 55% in size
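Heparin-induced (20 uM) aggregation of recombinant human K18 P301L tau, 15 uM unlabeled with 0.24 uM labeled, pH 7 acetate buffer, 6 hr at 37 C with compound. Fibrils quantified by 30 uM ThT fluorescence after 1 hr ambient incubation.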
G9a block: blocks human histone lysine methyltransferase G9a | G9a H3K9 monomethylation, AlphaScreen, 2 h | Potency, µM (highest dose often 102 µM), without a hit: top-dose activity, negative = inhibition, actives largely listed as inhibitors | hit rate 8.8% among 350,000; further: potency means the concentration at half of the fitted maximal effect; nearly all actives have a fitted effect of over 75% in size
Target sequence (Q96KQ7 913-1193 limits assumed): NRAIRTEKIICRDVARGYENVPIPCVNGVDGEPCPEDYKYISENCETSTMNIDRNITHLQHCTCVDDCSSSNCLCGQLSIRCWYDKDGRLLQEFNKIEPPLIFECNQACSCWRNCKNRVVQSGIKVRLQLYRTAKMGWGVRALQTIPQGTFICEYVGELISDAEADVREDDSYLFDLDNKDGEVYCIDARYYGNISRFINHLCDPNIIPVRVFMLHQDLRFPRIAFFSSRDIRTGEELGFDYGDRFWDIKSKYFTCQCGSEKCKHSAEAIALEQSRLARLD
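Compounds were preincubated with 20 nM G9a for 15 min, after which biotinylated H3K9 peptide (500 nM) and SAM (20 uM) started a 2 h room-temperature reaction. Monomethylated product was quantified by antibody-based AlphaScreen chemiluminescence.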
Active calls of the source: *; ? = inconclusive; . = not tested or not shown; ! = not confirmed by another sample; [ ] = another dose, or the depositor's remark. Unless noted, the call rests on the fitted dose curve; in most records, active means well fitted curve in the direction sought with a large enough effect; inconclusive means small, poorly fitted or top-dose-only effect, or another doubt; inactive means no such curve, though single readings can be large; an effect the other way counts as inactive or inconclusive. Unless noted, on the % scale 0 is the no-effect control and ±100 the full control effect.

SMILES	Tau fibril FP	Sfp PPTase inh	Tau fluor counter	FBPA coupling cs	Tau ThT inhib	G9a block
Nc1ccc(C(=O)N/N=C\C=C\c2ccc([N+](=O)[O-])cc2)cc1	-7%	20%	-16%	2	2.8µM*	-22%
Cc1scc(-c2n[nH]c(=S)n2C(C)c2ccccc2)c1C (stereo unspecified)	-8%	11%	-5%	3	-3%	2µM*
COc1cccc(CNC(=O)C(=O)NCC(c2ccc3c(c2)OCO3)N2CCOCC2)c1 (stereo unspecified)	-7%	.	-9%	.	-3%	5%[59 µM]
COc1ccc(N2C(=O)CC(Sc3ccccc3C(=O)O)C2=O)c([N+](=O)[O-])c1 (stereo unspecified)	-8%	14µM*	?	-1	14µM*	0.32µM*
COC(=O)[C@@]1(C)CCC[C@@]2(C)c3ccc(O)c(C(C)C)c3CCC21 (stereo partly specified)	-11%	29%	16µM*[quencher]	-6	?	-38%[2.33 µM]
C[n+]1ccccc1/C=N/O	2%	11%	0%	2	3%	-33%[2.33 µM]
CCC(=O)C1=C(c2ccc(Cl)cc2)N(C(=O)CC)n2c(C)nnc2S1	-18%	.	-22%	.	?	14%[59 µM]
Oc1ccc(/C=N/Nc2cc(N3CCCC3)nc(N3CCCC3)n2)cc1O	-13%	-16%	16µM*[quencher]	-37*	25µM*	?
COc1ccccc1C(=O)NCCn1cc(SCc2ccc(C)cc2)c2ccccc21	-2%	.	?	.	?	3%[59 µM]
CCCC(c1nnnn1Cc1ccc(OC)cc1)N1CCC(C(N)=O)CC1 (stereo unspecified)	3%	18%	1%	3	0%	71µM*
Cc1ccn2c(Nc3ccc4c(c3)OCO4)c(-c3ccc(C)o3)nc2c1	7%	.	?	.	?	16µM*
COc1cc(C(=O)C(=O)c2cc(OC)c(O)c(OC)c2)cc(OC)c1O	-6%	-14%	-11%	1	-18%	45µM*
Cc1cc(F)ccc1S(=O)(=O)Nc1ccccc1C(=O)Nc1ccccc1-c1nc2ccccc2[nH]1	13µM*	29%	?	-2	8%	22%[59 µM]
O=[N+]([O-])c1cccc(Cl)c1N1CCOCC1	-3%	-9%	7%	1	-2%	14%
O=C1CCc2cc(NS(=O)(=O)c3ccc([N+](=O)[O-])cc3)cc3c2N1CC3	.	.	.	.	.	45µM*
CCOc1cc(CNc2ccc(O)cc2)cc(Cl)c1OCc1ccccc1	-8%	.	16µM*[quencher]	.	?	?
c1ccc(-c2nn[nH]n2)nc1	8%	56µM*	4%	1	.	.
Cc1ccc(Cl)cc1-n1c(=O)c2sc3ccccc3c2n(Cc2ccccc2)c1=O	-15%	.	-2%	.	1%	7%[59 µM]
O=c1ccc(C(F)(F)F)cn1Cc1cc(=O)n2cc(Br)ccc2n1	8%	13%	-13%	-3	-17%	4.5µM*
O=C(CCc1ccccc1)NC(NC(=S)Nc1ccc(Cl)cc1)C(Cl)(Cl)Cl (stereo unspecified)	?	13%	-24%	-2	5%	?
O=C(OCc1cc(=O)n2c3c(sc2n1)CCCC3)c1cccc(NC(=O)c2ccccc2F)c1	2%	.	-20%	.	?	2%[59 µM]
O=C(O)CC1(CC(=O)Nc2cc3ccccc3cn2)CCCCC1	-4%	12%	-11%	1	-9%	89µM*
O=C(Cn1ncc2c3ccccc3n(Cc3ccccc3F)c2c1=O)NC1CCCCCC1	-5%	.	-5%	.	4%	6%[59 µM]
CCc1ccc(CNC(=O)c2cc3c(s2)-c2ccccc2OC3)cc1	?	.	-16%	.	-6%	13%[59 µM]
COCCn1c(SCCOc2ccccc2)nc2ccccc2c1=O	-2%	?	-12%	-1	-14%	141%[59 µM]
SMILES	Tau fibril FP	Sfp PPTase inh	Tau fluor counter	FBPA coupling cs	Tau ThT inhib	G9a block
Cc1ncc(CO)c(/C=N/Nc2cccc(Cl)n2)c1O	.	?	.	0	.	14%
Cc1ccc(C)c(NC(=S)N/N=C/C(C)c2ccccc2)c1 (stereo unspecified)	-6%	-30%	2%	2	-13%	35µM*
Cc1ccc(CN2CCC(CNC(=O)Nc3cccc(C)c3C)C2)cc1 (stereo unspecified)	2%	.	3%	.	4%	8%[59 µM]
CC(=O)C1=NOC2C(=O)N(c3ccc(Cl)cc3)C(=O)C12 (stereo unspecified)	.	9%	.	1	.	?
Cc1csc(Nc2ccccc2C(F)(F)F)n1	-4%	-1%	?	.	-12%	24%[0.0925 µM]
O=C(O)C1=CC(=C(c2ccc(O)c(C(=O)O)c2)c2ccc(O)c(C(=O)O)c2)C=CC1=O	?	-2%	?	4	32µM*	1.1µM*
CCCCOC(=O)CSc1nc(N)c(C#N)c(-c2ccc(OC)cc2)c1C#N	?	7%	?	-6	-15%	7%[12.7 µM]
CC(C)CN1C(=O)N(c2ccc(Cl)cc2)C(C)(O)CC1(C)C (stereo unspecified)	.	4%	.	2	.	-1%
CCN1CCCC1CNC(=O)c1cc2c(-c3ccc(Cl)cc3)nn(C)c2s1 (stereo unspecified)	-11%	6%	?	0	-14%	79µM*
Cc1cc(C(=O)CCl)c(C)n1Cc1ccco1	8%	-24%	-1%	-1	?	-43%
Cc1sc2nc(SCC(=O)Nc3ccc(S(N)(=O)=O)cc3)[nH]c(=O)c2c1C	.	-11%	.	1	.	6%
CCN(CC)CCCOC(=O)C1(c2ccccc2)CCCC1	6%	-18%	-4%	-10	-6%	-50%[59 µM]
COc1ccc(S(=O)(=O)n2nc(C)c(S(=O)(=O)N3CCCCCC3)c2C)cc1OC	4%	.	13%	.	8%	-22%[59 µM]
S=C(NCCc1ccccc1)Nc1c(Cl)cccc1Cl	6%	32µM*	-15%	-1	-14%	?
COC(=O)[C@H]1O[C@@H](c2cc(OC)c(C)c(OC)c2O)[C@H](C)[C@@H](O)[C@H]1C	-1%	-17%	-3%	-3	-3%	.
O=C1O[C@H]([C@@H](O)CO)C(O)=C1O	.	1%	.	.	.	13µM*!
CCc1cccc2c(/C=N/NC(=O)c3cccc(S(=O)(=O)Nc4ccccc4Cl)c3)c[nH]c12	-8%	10%	11µM*[quencher]	-2	14µM*	19%[59 µM]
CC(/C=C\C=C\c1ccccc1)=N\NC(=O)c1cncc(Br)c1	3%	-30%	-14%	-1	10µM*	?
CCCc1cc(C(=O)N2CCCC(Nc3ccc(C)c(C)c3)C2)n(C)n1 (stereo unspecified)	.	5%	.	1	.	45µM*

Assay outcomes: PubChem BioAssay, National Center for Advancing Translational Sciences (NCATS)
